Screening data (PubChem)
A selection: hits, their analogues and other compounds. The true share with any hit is near 18%.
KAT2A inh = qHTS Assay for Inhibitors of GCN5L2. Histone acetyltransferase KAT2A (Homo sapiens), Q92830. GCN5L2 HAT assay, ThioGlo1 CoA-SH fluorescence. Potency, µM (doses to about 58.9 µM), hits mostly inhibitors. actives 0.21% (n = 390,000). AID 504327, 2011
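Preincubate 20nM GCN5L2 with compound 15 min, RT → add 50uM ThioGlo1 + 75uM H3(1-25) + 70uM acetyl-CoA → read fluorescence 0 and 20 min. Primary qHTS; fluorescent artifacts likely.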
TDP1 cell CPT = qHTS for Inhibitors of human tyrosyl-DNA phosphodiesterase 1 (TDP1): qHTS in cells in presence of CPT. chicken DT40 Tdp1-/-;hTDP1 cells + 20 nM CPT, ATP luminescence, 48 h. Potency, µM (doses to about 46.2 µM), hits mostly inhibitors. actives 12% (n = 420,000). AID 686979, 2013; further: nearly all actives have a fitted effect of over 55% in size
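Chicken DT40 Tdp1-/- cells stably complemented with human TDP1 were seeded at 400 cells/well in medium containing 20 nM camptothecin, exposed to pin-transferred compounds, and grown at 37 °C for at least 48 hr. Viability was read as ATP luminescence.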
PLK1 PBD block = qHTS for Inhibitors of PLK1-PDB (polo-like kinase 1 - polo-box domain): Primary Screen. Serine/threonine-protein kinase PLK1 (Homo sapiens), P53350. Plk1 PBD binding of FITC phosphopeptide, fluorescence polarization. Potency, µM, hits mostly inhibitors. actives 2.8% (n = 360,000). AID 720504, 2013; further: series mostly up to about 57 µM; nearly all actives have a fitted effect of over 65% in size
VDR inh = Inhibitors of the vitamin D receptor (VDR): qHTS. Vitamin D3 receptor (Homo sapiens), P11473. VDR-SRC2-3 peptide fluorescence polarization, 2 h. Potency, µM, most hits filed as inhibitors. actives 0.93% (n = 400,000). AID 504847, 2011
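Inhibition of the VDR/SRC2-3 peptide interaction is quantified by fluorescence polarization. Compounds (23 nl, pintool) incubate with the reagents for 2 hours at ambient room temperature.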
TDP1 cell noCPT = qHTS for Inhibitors of human tyrosyl-DNA phosphodiesterase 1 (TDP1): qHTS in cells in absence of CPT; DT40 Tdp1-/- hTDP1 cells, no CPT, ATP luminescence, 48 h; Potency, µM (top dose mostly 46.2 µM), usual class: inhibitors; actives 15% (n = 420,000); AID 686978, 2013; further: nearly all actives have a fitted effect of over 55% in size
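A cellular qHTS used chicken DT40 cells lacking endogenous Tdp1 but carrying stably transfected human TDP1. Compounds were applied without camptothecin, and cell growth kinetics were judged by ATP-dependent luminescence after ≥48 hr.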
TDP1 inh = qHTS Assay for Inhibitors of Tyrosyl-DNA Phosphodiesterase (TDP1). Tyrosyl-DNA phosphodiesterase 1 (Homo sapiens), Q9NUW8. recombinant TDP1, AlphaScreen DNA substrate cleavage. Potency, µM (series often up to 130 µM), actives largely listed as inhibitors. actives 0.28% (n = 350,000). AID 485290, 2010; further: nearly all actives have a fitted effect of over 40% in size
Target sequence (Q9NUW8 whole entry, looked up): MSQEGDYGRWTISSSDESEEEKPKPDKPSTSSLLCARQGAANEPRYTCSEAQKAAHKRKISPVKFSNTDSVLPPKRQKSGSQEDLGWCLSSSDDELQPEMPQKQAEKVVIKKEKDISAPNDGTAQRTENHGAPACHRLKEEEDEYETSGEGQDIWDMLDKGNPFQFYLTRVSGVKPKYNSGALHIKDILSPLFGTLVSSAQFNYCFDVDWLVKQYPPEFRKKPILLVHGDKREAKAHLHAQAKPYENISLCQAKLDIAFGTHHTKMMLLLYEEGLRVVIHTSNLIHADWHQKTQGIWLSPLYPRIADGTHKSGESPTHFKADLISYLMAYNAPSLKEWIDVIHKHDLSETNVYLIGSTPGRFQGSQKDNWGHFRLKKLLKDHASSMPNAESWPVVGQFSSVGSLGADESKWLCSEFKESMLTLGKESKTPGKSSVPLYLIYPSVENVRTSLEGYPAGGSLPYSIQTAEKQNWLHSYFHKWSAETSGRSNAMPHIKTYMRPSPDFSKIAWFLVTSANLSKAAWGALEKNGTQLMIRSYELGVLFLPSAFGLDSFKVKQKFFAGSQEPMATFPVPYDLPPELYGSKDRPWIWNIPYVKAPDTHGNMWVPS
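E. coli-derived human Tdp1, 1 nM final. Cpd preinc 15 min RT; substrate 15 nM final, 5 min RT; AS bead mix 10 ug/ml final, 10 min RT. Signal loss = tyrosine-FITC cleavage. No-enzyme wells = max signal.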
A number is an active result; [ ] = remark or other dose. The call rests on the fitted dose curve; in most records, active means well fitted curve in the direction sought with a large enough effect; inconclusive means small, poorly fitted or top-dose-only effect, or another doubt; inactive means no such curve, though single readings can be large; an effect the other way counts as inactive or inconclusive.

Results for O=C(NC1CCCCC1)C(c1ccc2ncccc2c1)N(Cc1ccc2c(c1)OCO2)C(=O)c1cccs1 (centres undefined) ?
KAT2A inh: inactive; TDP1 cell CPT: 18µM; PLK1 PBD block: inactive; VDR inh: inactive; TDP1 cell noCPT: inconclusive; TDP1 inh: inactive

How did Cc1ccc(SC[C@H](Cc2ccccc2)N2CCN(CC(C)C)CCC2=O)cc1 do in these assays?
KAT2A inh: inactive; TDP1 cell CPT: inconclusive; PLK1 PBD block: inactive; VDR inh: inactive; TDP1 cell noCPT: 18µM; TDP1 inh: inactive

What do the screens show for `C=CCn1c(C)cc(C(=O)COC(=O)/C=C/c2c(C)nn(C3CCS(=O)(=O)C3)c2Cl)c1C` (centres undefined)?
KAT2A inh: inactive; TDP1 cell CPT: inconclusive; PLK1 PBD block: inactive; VDR inh: inactive; TDP1 cell noCPT: inactive; TDP1 inh: inactive

What do the screens show for `CC(=O)Nc1ccc(C(=O)OCC(=O)c2cccc([N+](=O)[O-])c2)cc1`?
KAT2A inh: inactive; TDP1 cell CPT: inactive; PLK1 PBD block: inactive; VDR inh: inconclusive; TDP1 cell noCPT: inactive; TDP1 inh: inactive

What do the screens show for `O=C(NCc1cccnc1)c1cnn(-c2nccc(-c3cccs3)n2)c1C1CC1`?
TDP1 cell CPT: inactive[9.04 µM]; TDP1 cell noCPT: inconclusive

Results for CC(=O)Nc1ccc(S(=O)(=O)N2CCC(c3nnnn3-c3ccccc3)CC2)cc1 ?
KAT2A inh: inactive; TDP1 cell CPT: inconclusive; VDR inh: inactive; TDP1 cell noCPT: inconclusive; TDP1 inh: inactive

Results for CC(=O)c1cccc(NC(=O)C2(C)Cc3c(-c4cccc(C(N)=O)c4)ccnc3O2)c1 (centres undefined) ?
TDP1 cell CPT: inconclusive; PLK1 PBD block: inactive; TDP1 cell noCPT: inconclusive

Results for O=C(Nc1cccc(S(=O)(=O)N2CCCC2)c1)c1cc(-c2ccccn2)nc2ccccc12 ?
KAT2A inh: inactive; TDP1 cell CPT: 23µM; PLK1 PBD block: inactive; VDR inh: inactive; TDP1 cell noCPT: 21µM; TDP1 inh: inactive

How did O=C(NCc1ccco1)c1cccnc1-c1nc2ccccc2s1 do in these assays?
KAT2A inh: inactive; TDP1 cell CPT: 21µM; PLK1 PBD block: 24µM; VDR inh: inconclusive; TDP1 cell noCPT: 29µM; TDP1 inh: inactive

What do the screens show for `Cn1c(N)c(C(=O)COC(=O)c2cccc(S(=O)(=O)NCc3ccccc3)c2)c(=O)n(C)c1=O`?
KAT2A inh: inactive; TDP1 cell CPT: inconclusive; PLK1 PBD block: inactive; VDR inh: inactive; TDP1 cell noCPT: inconclusive; TDP1 inh: inactive

How did Cc1cc(C)nc(NS(=O)(=O)c2ccc(NC(=O)c3ccc(O)cc3O)cc2)n1 do in these assays?
KAT2A inh: inactive; TDP1 cell CPT: inactive; PLK1 PBD block: inactive; VDR inh: inactive; TDP1 cell noCPT: inactive

Results for COCCN(C(=O)CSc1nnc(-c2ccccc2F)n1N)c1c(N)n(Cc2ccccc2)c(=O)[nH]c1=O ?
KAT2A inh: inactive; TDP1 cell CPT: inactive; PLK1 PBD block: inactive; VDR inh: inactive; TDP1 cell noCPT: inactive; TDP1 inh: inactive

How did N#C/C(=C/c1ccc(O)c(O)c1)C(=O)OC/C=C/c1ccccc1 do in these assays?
KAT2A inh: 14.1µM; VDR inh: inactive; TDP1 inh: inactive

What do the screens show for `COc1ccc(C2CC(c3c(O)cc(C)oc3=O)=NCCS2)c(OC)c1` (centres undefined)?
KAT2A inh: inactive; TDP1 cell CPT: 0.46µM; PLK1 PBD block: inactive; VDR inh: inactive; TDP1 cell noCPT: 0.021µM; TDP1 inh: inactive

How did COC(CNC(=O)c1cc(C)nn1-c1ccccc1)OC do in these assays?
KAT2A inh: inactive; TDP1 cell CPT: inactive; PLK1 PBD block: 24µM; VDR inh: inactive; TDP1 cell noCPT: inactive; TDP1 inh: inactive

How did COc1cc(/C=C(\NC(=O)c2ccccc2)C(=O)N2CC3CC(C2)c2cccc(=O)n2C3)cc(OC)c1OC (centres undefined) do in these assays?
KAT2A inh: inactive; TDP1 cell CPT: inactive; PLK1 PBD block: inactive; VDR inh: inactive; TDP1 cell noCPT: inactive

Results for O=C(NC1CCN(Cc2cccc([N+](=O)[O-])c2)CC1)c1ccccc1 ?
KAT2A inh: inactive; TDP1 cell CPT: inactive; PLK1 PBD block: inactive; VDR inh: inactive; TDP1 cell noCPT: inactive

What do the screens show for `CC(C)(C)OC(=O)N1CCC(NC(=O)c2[nH]cnc2C(=O)Nc2cccc(Cl)c2)CC1`?
KAT2A inh: inactive; TDP1 cell CPT: inconclusive; PLK1 PBD block: inactive; VDR inh: inactive; TDP1 cell noCPT: inconclusive; TDP1 inh: inactive

Results for Oc1ccc(Br)cc1/C=N/Nc1ncc(-c2ccccc2)cn1 ?
KAT2A inh: inactive; TDP1 cell CPT: 6.5µM; PLK1 PBD block: inactive; VDR inh: inactive; TDP1 cell noCPT: 8.2µM; TDP1 inh: inactive

What do the screens show for `O=C(NCCCN1CCN(c2ccc(F)cc2)CC1)c1cnn(-c2ccc(F)cc2)c1-n1cccc1`?
KAT2A inh: inactive; VDR inh: inactive; TDP1 inh: inactive

Results for Cc1ccc2scc(N3CCN(c4cccc(C(F)(F)F)c4)CC3)c(=O)c2c1 ?
KAT2A inh: inactive; TDP1 cell CPT: inconclusive; VDR inh: inactive; TDP1 cell noCPT: inconclusive; TDP1 inh: inactive

What do the screens show for `CC(C)(C)c1ccc(C(=O)Nc2ccc(C(=O)NCc3cccnc3)cc2)cc1`?
KAT2A inh: inactive; TDP1 cell CPT: 2.59µM; PLK1 PBD block: inactive; VDR inh: inactive; TDP1 cell noCPT: 1.84µM; TDP1 inh: inactive

Results for FC(F)(F)c1cc(NC(=S)Nc2ccc3cc4ccccc4cc3c2)cc(C(F)(F)F)c1 ?
VDR inh: 22µM; TDP1 inh: inactive

Results for O=C(Nc1nc2ccc(Cl)cc2s1)c1ccc(S(=O)(=O)N2CCCC2)cc1 ?
KAT2A inh: inactive; TDP1 cell CPT: inactive; VDR inh: inactive; TDP1 cell noCPT: inactive; TDP1 inh: inactive

How did CC(=O)c1c(C)n(-c2ccc(C)cc2)c2ccc(OC(=O)COc3ccccc3)cc12 do in these assays?
KAT2A inh: inactive; TDP1 cell CPT: 6.5µM; VDR inh: inactive; TDP1 cell noCPT: 7.3µM

Results for C/C=C/COC(=O)c1[nH]c2c(c1C)C(=O)CC(c1ccc(N(C)C)cc1)C2 (centres undefined) ?
KAT2A inh: inactive; TDP1 cell CPT: 26µM; PLK1 PBD block: inactive; VDR inh: inactive; TDP1 cell noCPT: 16µM; TDP1 inh: inactive

Results for Cc1ccc(S(=O)(=O)N(c2nc(NC(C)C)nc(NC(C)C)n2)n2cnnc2)cc1 ?
KAT2A inh: inactive; TDP1 cell CPT: inactive; PLK1 PBD block: inactive; VDR inh: inactive; TDP1 cell noCPT: inconclusive; TDP1 inh: inactive

Results for CCOC(=O)c1ccc(OCCN2C[C@H](O)[C@@H](O)[C@H](O)[C@H]2CO)cc1 ?
TDP1 cell CPT: inactive; TDP1 cell noCPT: inconclusive
